An excerpt weighted towards active compounds, which were near 3.7% of everything screened.
TIM10 inh – growth inhibitors of isogenic TIM10 control yeast, primary screen, counter-screen for tim10-1 yeast inhibitor project, luminescence, uHTS. 330,000 tested, 1.4% active. S. cerevisiae TIM10 strain growth, BacTiter-Glo luminescence, 24 h. inhibition, % at 10 µM;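 active means inhibition of 40% or more at the single tested concentration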;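 further: wild-type TIM10 isogenic control strain grown at permissive 25 °C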
PfHsp90 yeast 2 – growth inhibition of PfHsp90-expressing yeast, primary screen, antimalarial PfHsp90 inhibitor project, S. cerevisiae, BacTiter-Glo luminescence, single point, set 2. BacTiter-Glo ATP, 48 h; yeast lacking PDR1 and PDR3 efflux regulators. inhibition, % at 9.4 µM. 310,000 tested, 0.32% active;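 active means every replicate shows inhibition above about 80%, whatever the replicate mean, limit read from the data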;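 further: 0% = DMSO neutral controls and 100% = 20 µM radicicol positive controls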
tim10-1 inh – growth inhibitors of tim10-1 mutant yeast, primary screen, luminescence, uHTS; S. cerevisiae tim10-1 ts strain growth, BacTiter-Glo, 24 h; inhibition, % at 20 µM; 330,000 tested, 2.2% active;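 active means inhibition of at least 40%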;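 further: mutant grown at 25 °C; 0% = DMSO wells with yeast and 100% = wells holding no yeast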
Rce1 inhib – yeast Rce1p protease inhibitors, primary screen, biochemical, fluorescence, cell-free homogeneous. 290,000 tested, 0.27% active. yeast membranes, quenched prenylated peptide cleavage fluorescence. AID 2563, 2010. calls only;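 active means fall in fluorescence gain of 50% or more versus controls, with final raw signal at or below 3038400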;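 further: plate controls were neutral control wells for no effect and wells lacking membranes for full effect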
Target sequence (Q03530 whole entry, looked up): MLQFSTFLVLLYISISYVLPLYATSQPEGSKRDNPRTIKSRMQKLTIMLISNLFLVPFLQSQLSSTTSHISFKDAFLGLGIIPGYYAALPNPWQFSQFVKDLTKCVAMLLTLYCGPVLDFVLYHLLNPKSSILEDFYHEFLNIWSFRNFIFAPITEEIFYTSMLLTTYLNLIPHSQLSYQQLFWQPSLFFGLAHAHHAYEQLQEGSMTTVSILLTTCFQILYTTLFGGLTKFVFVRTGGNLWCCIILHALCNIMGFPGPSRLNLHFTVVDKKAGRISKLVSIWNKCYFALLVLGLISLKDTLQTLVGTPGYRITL
tim23-1 inh – growth inhibitors of tim23-1 mutant yeast, primary screen, luminescence, uHTS; S. cerevisiae tim23-1 growth, BacTiter-Glo luminescence, 24 h; inhibition, % at 20 µM; 330,000 tested, 1.3% active;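 active means growth inhibition of the mutant yeast at or above 50%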;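 further: temperature-sensitive mutant grown at 25 °C; plate controls were DMSO-treated mutant yeast for no effect and medium wells lacking yeast for full effect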
* marks the source's active call; other numbers are inactive results; i = inactive; x = no result given; + = active, no number.

SMILES	TIM10 inh	PfHsp90 yeast 2	tim10-1 inh	Rce1 inhib	tim23-1 inh
COc1ccc(OCc2cc(C(=O)N3CCOCC3)no2)c(Cl)c1	3.3	-24.5	-19.4	i	3.2
CCC(=O)Nc1cccc(NC(=S)NC(=O)c2cccs2)c1	7.2	-3.2	23.8	+	11.2
CC(C)(C)c1csc(NC(=O)Cn2cnc3ccccc3c2=O)n1	-2.1	-9.3	8.2	i	32.6
CCOc1ccc(-c2c(C(=O)N/N=C/C3CCCCC3)nnn2-c2nonc2N)cc1	6.0	1.4	10.9	i	4.5
N#Cc1ccc(NC(=O)COc2ccc(-n3cnnn3)cc2)cc1	-5.0	-4.2	8.7	x	9.7
COC(=O)c1ccc(-n2c(C)cc(C(=O)CSc3cccc[n+]3[O-])c2C)cc1	15.8	9.4	14.3	i	33.2
Oc1c(Br)cc(Br)c2cccnc12	x	107.0*	x	x	x
CCc1ccc(NC(=O)c2cnc(N3CCN(c4ccccn4)CC3)c3ccccc23)cc1	33.5	-5.2	32.0	+	35.6
CCOC(=O)c1sc2nc(C3CC3)cc(-c3ccc(F)cc3)c2c1N	30.6	24.2	28.6	+	23.8
CCc1cc(=O)oc2c3c(cc(OCC(=O)NCCCCCC(=O)O)c12)OC(C)(C)CC3	-0.2	3.5	2.4	+	7.1
Cc1c(C)n(CC(O)CNCCO)c2ccccc12 (configuration not stated)	-3.5	17.9	8.2	i	-1.4
CC1=CC(C)(C)N2C(=O)C3(NCCc4c3[nH]c3ccccc43)c3cc(C)cc1c32 (configuration not stated)	12.4	-6.9	18.2	i	35.5
CCOc1ccc(OCC)c(NC(=O)c2nnn(CC(=O)Nc3cc(C)cc(C)c3)c2N)c1	12.8	-25.5	13.2	+	7.2
C=CCn1c(C)cc(C(=O)CSc2nnc(NCc3ccccc3)s2)c1C	x	110.9*	x	i	x
COc1cccc(NC(=O)C2CCN(S(=O)(=O)c3ccc4c(c3)N(C(C)=O)CCO4)CC2)c1	-3.4	-4.0	2.8	i	4.4
C/C(=N/NS(=O)(=O)c1ccc(C(C)(C)C)cc1)c1ccc2c(c1)OCO2	23.9	-1.9	33.8	i	49.9
CCOc1ccc2oc(-c3ccccc3)c(C(=O)N3CCN(C)CC3)c2c1	17.4	11.0	32.7	i	16.1
Cc1ccc2c(c1)C(=O)C(=O)N2CCCOc1ccccc1	20.6	-23.5	1.6	+	29.1
COc1ccc(S(=O)(=O)NCC2CCCN(Cc3ccccc3C)C2)cc1 (configuration not stated)	-11.8	-12.2	-27.4	i	2.6
COc1ccc(-c2c[n+]3c4n2CCCCC4=C(c2ccc(Br)cc2)C3)cc1	x	-2.5	x	+	x
COc1ccc(/C=C\c2cc(OC)c(OC)cc2CC[N+](C)(C)C)cc1OC	18.6	8.9	4.1	+	2.2
Nc1ccccc1C(=O)NNC1=C(C(=O)C(F)(F)F)CCC1	-4.9	2.9	13.4	x	1.6
COc1cccc(-c2cc(C(F)(F)F)n3ncc(S(=O)(=O)c4ccccc4)c3n2)c1	-4.6	-21.1	-2.2	+	4.7
O=C(OCc1c(Cl)cccc1Cl)c1ccncc1	-32.0	-17.3	-52.0	i	4.7
NS(=O)(=O)c1ccc(NC(=O)/C=C/c2cn(-c3ccccc3)nc2-c2cccc(Cl)c2)cc1	4.7	x	9.4	+	4.2
SMILES	TIM10 inh	PfHsp90 yeast 2	tim10-1 inh	Rce1 inhib	tim23-1 inh
O=C(CC(=O)N/N=C/c1ccc(C(=O)O)cc1)NCCc1ccccc1	1.3	-15.2	2.4	i	8.8
CCCCn1c(N)c(N(CC(C)C)C(=O)c2ccc(Cl)c(S(=O)(=O)N3CCCC3)c2)c(=O)[nH]c1=O	2.0	5.6	12.1	i	1.8
CC(CN1CCOCC1)OC(=O)C(c1ccccc1)c1ccccc1 (configuration not stated)	-3.1	-5.8	4.9	i	-9.4
CCOC(=O)CSc1nnc(-c2ccoc2C)n1-c1ccc(C)cc1	8.1	8.0	28.1	i	24.8
O=C(O)c1cccc2c1Cc1cc(Cl)ccc1-2	x	107.2*	x	x	x
COc1ccc(C(=O)NNC(=O)C23CC4CC(CC(C4)C2)C3)cc1OC	2.9	19.8	6.7	x	13.0
CC(C)C(NC(=O)c1ccco1)C(=O)NCC(c1ccco1)N1CCCCC1 (configuration not stated)	5.2	10.4	14.2	+	8.3
Cn1c(CCNS(=O)(=O)c2ccccc2)nnc1SCc1cccnc1	-9.6	-8.6	12.8	+	5.7
COc1cccc(-c2onc3ccc(C(=O)/C=C/N(C)C)cc23)c1	26.2	-22.2	28.7	i	28.7
COC(=O)N1C(=O)[C@@](CC(C)C)(c2ccccc2)N1C(=O)OC	-4.6	x	24.0	i	-10.1
CC(C)(C)OC(=O)C[C@H]1C/C=C\C[C@H](CC(=O)N[C@@H](CO)Cc2ccccc2)C(=O)N[C@H](C(C)(C)C)COC1=O	1.3	-6.2	-9.3	x	-8.9
N=c1c(C(=O)NCc2ccc(F)cc2)cc2c(=O)n3ccccc3nc2n1Cc1cccnc1	6.6	x	13.9	+	-6.6
COc1cccc(C(=O)Nc2nnc(SCC(=O)NC3CCCC3)s2)c1	-21.9	-26.3	-4.4	+	4.0
CN(C)/C=N/c1c(C#N)cnn1-c1ncnc2sc(-c3ccccc3)cc12	19.8	-3.4	20.2	+	27.3
COc1ccc(CNC(=O)c2c(N)n(CCCN3CCOCC3)c3nc4ccccc4nc23)cc1	26.1	14.5	21.2	+	21.1
CC(=O)OC1CCC2(C)C(COc3ccc4ccc(=O)oc4c3)C(C)(O)CCC2C1(C)C (configuration not stated)	20.2	-5.4	32.1	+	29.4
CCOC(=O)c1[nH]c(=O)[nH]c1CNc1ccccc1C#N	-11.0	9.5	3.3	i	5.9
Cc1nn(C(C)C(=O)NC2CC2)c(=O)c2nn(-c3ccccc3)c(C)c12 (configuration not stated)	3.9	0.8	-8.7	i	-8.4
CCOc1ccc(S(=O)(=O)NC2CCCCCC2)cc1	4.0	7.5	24.9	i	48.9
O=C1c2ccccc2C(=O)N1OS(=O)(=O)c1ccc(F)cc1	x	3.6	x	i	x
O=C(O)/C=C/c1ccc(O)cc1	0.7	14.6	2.1	+	13.0
Cn1c(=O)c(C(=O)NCCO)c(O)c2ccccc21	4.8	26.2	-9.8	+	36.2
Clc1ccccc1C(c1ccccc1)(c1ccccc1)n1ccnc1	-103.3	89.9*	-176.8	i	-23.1
CC(C)N1CCN(Cc2ccc(OCc3ccccc3)cc2)CC1CCO (configuration not stated)	2.4	9.8	8.1	+	9.0
CCOC(=O)C1CCCN(C(=O)CCn2nnnc2CN2CCOCC2)C1 (configuration not stated)	-0.2	8.3	32.9	+	8.7
Cc1cc2cc(C(=O)N3CCc4c([nH]c5ccccc45)C3c3ccccn3)ccc2o1 (configuration not stated)	1.4	-4.5	13.6	+	45.3
